# Unmarked numbers belong to inactive results.
# Tested on: H1 OCT4-GFP hESC
# Assay: survival Z score in repeat assay, Calcein AM perimeter-filtered objects (vs plate mean) (Z score (SD)); higher = more surviving cells, active = 3 or more
# Details: 10 µM, 2 days, cells per well: 1500, rescreen
# Method: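 Top perimeter-filtered hits were cherry-picked and rescreened in the same Calcein AM assay (H1 OCT4-GFP hESCs, 1500 cells/well, 10 µM, 2 days, objects with perimeter ≥100 µm). Results are per-plate Z scores; a hit is Z ≥3.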
row,Compound,survival Z score in repeat assay
1,CC(N/C(=N\C#N)Nc1ccncc1)C(C)(C)C (configuration not stated) [Pinacidil],0.345
2,O=S(=O)(c1cccc2cnccc12)N1CCCNCC1,4.63 (active)

# Source: the supplement of paper PMC3558484
